Biological target: AMP-activated protein kinase, AMPK (Homo sapiens) (UniProt P54646+O43741+P54619+Q9UGJ0+Q9Y478+Q13131+Q9UGI9)
Experiment: AMP-dependent Kinase enzyme assay. An in vitro enzyme assay that detects ADP turnover that is directly proportional to AMPK activity. This uses naive AMPK that is activated during the assay with MK-8722
Format: functional
Parameters: scale not given: direction of the effect not stated beside the values
Details: 30 µM

| Structure (SMILES) | Percent Effect |
| --- | --- |
| Cc1cc(CNCC2(O)CCOCC2)ccc1F | -5.64% |
| CCc1ccc(CCC(=O)N2CCC(=O)Nc3cccnc32)cc1 | 0.539% |
| Cc1cccc(-c2noc(Cn3nc(C(N)=O)ccc3=O)n2)c1 | 5.3% |
| CNc1ccc(C2CN(c3nc(C)cc(C)n3)CCO2)nc1 (stereo not given) | 18% |
| CCC(C(=O)NC1(CN2CCOCC2)CCCC1)n1cccn1 (stereo not given) | 5.49% |
| Nc1cc(C(=O)N2CCC(Oc3cccc(C(F)(F)F)c3)CC2)ccn1 | -4.01% |
| CC(C)Cc1cc(CNC(=O)c2cccc3c2NCCC3)no1 | 1.24% |
| Cc1sc(Oc2ccccc2Cl)nc1C(=O)O | 10.7% |
| CN1C[C@@H]2CC[C@H](CC1=O)N2C(=O)c1cc2ccccc2[nH]c1=O | 5.77% |
| CCc1ccccc1OCCN(C)C(=O)CN1CCCC1 | -130% |
| O=C(O)c1cnc(OCC2CC2)c(Cl)c1 | -1.49% |
| CCN(Cc1ccoc1)C(=O)Nc1ccccc1CN1CCOCC1 | 4.22% |
| CCn1cc(NC(=O)NCCN2CCCc3ccccc32)cn1 | 7.2% |
| CC(O)Cc1cn(CC2CCN(C3CCSCC3)CC2)nn1 (stereo not given) | -7.5% |
| N#Cc1ccc(CNCCc2cc(F)cc3c2OCOC3)cc1 | 4.17% |
| CN(C)c1ccc(C(=O)N(Cc2ccncc2)CC2CCCO2)nn1 (stereo not given) | -3.6% |
| CN(C)C(=O)c1ccccc1NC(=O)N[C@@H]1c2ccccc2C[C@@H]1O | 3.27% |
| Cn1nnnc1SCC1(O)CCCCC1 | 32.1% |
| CCc1nnc2n1CCN(C(=O)C(C)Oc1ccc(C#N)cc1)C2 (stereo not given) | 10.6% |
| CC(CNC(=O)c1cnc[nH]1)Oc1ccccc1Br (stereo not given) | 10.3% |

| Structure (SMILES) | Percent Effect |
| --- | --- |
| Cc1cc(C(=O)N2CCN(c3ncc4c(n3)CCOC4)CC2)sc1C | 16.3% |
| CN1CCC(Nc2ccc(F)cc2OCC(F)(F)F)C1=O (stereo not given) | -16.7% |
| c1ccc2oc(N3CCC(c4nncn4C4CC4)CC3)nc2c1 | 8.44% |
| O=C(Cc1nc(-c2ccncc2)n[nH]1)NCCCN1CCOCC1 | -0.0149% |
| CCCc1nnc(N2CCC(N3CCCC(O)C3)CC2)o1 (stereo not given) | 4.12% |
| CCc1nnc(C(C)N2CCC(NC(=O)C3CCCCC3)CC2)o1 (stereo not given) | 2.87% |
| COCCN(CCOC)c1nc2c(s1)c(C)nn2C | 0.796% |
| Cc1noc(C2CCN(Cn3cc(Cl)cn3)CC2)n1 | 2.75% |
| CCN(Cc1ccc2c(c1)OCO2)c1ncc(S(N)(=O)=O)s1 | 1.52% |
| COc1cccc(-c2n[nH]cc2-c2nc(CN3CCCC3)no2)c1 | -4.34% |
| Cc1nc(NCc2cccnc2)cc(C2COCCN2)n1 (stereo not given) | 3.04% |
| Cc1ccc(Oc2ncccc2CNC(=O)C2COC(=O)N2)c(F)c1F (stereo not given) | 3.47% |
| COc1ccc(S(=O)(=O)C2CCN(C(=O)c3cc(C)cs3)CC2)cc1 | 2.13% |
| COCCC(=O)N1CCCC(CCC(=O)NCc2ccccc2F)C1 (stereo not given) | 8.91% |
| COCCC(=O)Nc1nc2c(OC)cc(F)cc2s1 | -1.47% |
| CC(O)CN1CCN(Cc2coc(-c3cccc(Cl)c3)n2)CC1 (stereo not given) | -7.56% |
| CCN(C)S(=O)(=O)N1CCC(C(O)c2ccc(F)cc2)CC1 (stereo not given) | -1.14% |
| Cn1ccc(C(=O)N2CCCC2c2cc(CO)[nH]n2)n1 (stereo not given) | 20.7% |
| CC(C)(C)SCCN1CC(=O)N2CC[C@@H](O)C[C@H]2C1=O | 3.02% |
| CC(=O)N[C@H]1CCO[C@@H](c2cccc(NC(=O)C(C)(C)C)c2)C1 | 7.76% |

Reference: ChEMBL document CHEMBL3988442, “University of Dundee, Small-Polar-MMV Screening Library” (2021)
